Results filed as inconclusive are left out. Activity calls are given as the source filed them. Calls come from the whole dose curve; as a rule, active = well fitted cell-killing curve with a large enough effect in the repeat runs; inconclusive = weak or mixed curves; inactive = flat fitted curve, though single readings scatter.
% is set by controls: 0 for no effect and ±100 for the full control effect.

The experiment is described as follows: qHTS assay to identify small molecule antagonists of the estrogen receptor beta (ER-beta) signaling pathway - cell viability counter screen (AID 1259382). Note: nearly all actives have a fitted effect of over 55% in size. To be noted: ER-beta-UAS-bla HEK293T viability, CellTiter-Glo luminescence, 16 h; series mostly up to 92.4 µM. From the text:
U.S. Tox21 Program National Center for Advancing Translational Sciences [NCATS] NIH Chemical Genomics Center [NCGC] U.S. Environmental Protection Agency [EPA] National Institutes of Environmental Health Sciences [NIEHS] National Toxicology Program [NTP] U.S. Food and Drug Administration [FDA] Tox21 Assay Overview: Estrogen receptor (ER), a nuclear hormone receptor, plays an important role in development, metabolic homeostasis and reproduction. Two subtypes of ER, ER-alpha and ER-beta, have similar expression patterns with some uniqueness in both types. Endocrine disrupting chemicals (EDCs) and their interactions with steroid hormone receptors like ER causes disruption of normal endocrine function. To identify the compounds that inhibit ER signaling, an ER-beta-UAS-bla GripTite cell line (Life Technologies, Madison, WI, USA) containing a beta-lactamase reporter gene under the control of an UAS response element was used to screen Tox21 10K compound library. The cytotoxicity of the Tox21 compound library against the ER-beta-bla cell line was tested in parallel by measuring the cell viability using CellTiter-Glo assay in the same wells.
Tox21 Assay Protocol Summary: ER-beta-UAS-bla HEK293T cells were dispensed at 2,000 cells/4 uL of assay medium containing 2% charcoal stripped FBS per well into black wall/clear-bottom 1536-well plates using a Multidrop Combi (ThermoFisher Scientific, Waltham, MA) dispenser. After the assay plates were incubated at a 37C and 5% CO2 for 6 hr, 23 nL of compounds dissolved in DMSO, positive controls or DMSO only was transferred to the assay plate by a Pintool station (Kalypsys, San Diego, CA), followed by addition of 1 uL (1nM as final concentration) of 17-beta-estradiol (E2) in assay medium using a Flying Reagent Dispenser (FRD, Aurora Discovery, San Diego, CA). The plates were incubated at 37C and 5% CO2 for 16 hr. Then 1 uL of LiveBLAzer B/G FRET substrate was added using a Flying Reagent Dispenser, the plates were incubated at room temperature for 2 hours, and fluorescence intensity was measured by an Envision plate reader (PerkinElmer, Shelton, CT). For cell viability readout that measures cytotoxicity, 4 uL/well of CellTiter-Glo reagent was added into the assay plates using a FRD. After 30 min incubation at room temperature, the luminescence intensity in the plates was measured using a ViewLux (PerkinElmer) plate reader.
For orientation: Quantitative high-throughput screening tests each substance at several concentrations.
For the compound `Cc1ccc(C(=O)O)cc1[N+](=O)[O-]`, the compound was classed as inactive.

On to `OC[C@H]1O[C@@H](O[C@@H]2[C@@H](CO)O[C@](O)(CO)[C@H]2O)[C@H](O)[C@@H](O)[C@H]1O`, for which the outcome was inactive.

Take `CC(=O)c1cc(C)oc1C`: the compound was called inactive.

With `CC(CO)(CO)CO`, the result was inactive.

With `Cc1ccc(N)cc1S(=O)(=O)O`, the compound was classed as inactive.

Regarding `O=Cc1cc2ccccc2o1`, the outcome was inactive.

`C=C(C)[C@@H]1CC=C(C)CC1`: the call was inactive.

For the compound `CC(=O)O[Si](C)(OC(C)=O)OC(C)=O`, the compound was called inactive.

On to `O=[N+]([O-])c1c(Cl)cc(Cl)cc1Cl`, for which the compound was called inactive.

Take `COc1c2occc2c(OC)c2c(=O)cc(C)oc12`: the compound was called inactive.

For the compound `N#Cc1cscn1`, the compound was called inactive.

With `NCC1(Cc2noc(=O)[nH]2)CCCCC1`, the result was inactive.

For `COC(=O)/C=C\C(=O)O`, the call was inactive.

Consider `CC(C)COC(=O)c1ccccc1`, for which the result was inactive.

As for `[O-][n+]1cccc(/C(Cl)=N/OC[C@@H](O)CN2CCCCC2)c1`, the call was inactive.

Turning to `CC(C)c1ccc(C=O)cc1`, the compound was called inactive.

Regarding `CN(C)CC/C=C1/c2ccccc2COc2ccc(CC(=O)O)cc21`, the result was inactive.

For `CCOC(CN1CCN(CC(C)C(=O)c2ccccc2)CC1)c1ccccc1` (stereo not given), the activity change, negative = cytotoxicity is -10.1% [at 19 µM] (inactive).

For the compound `O=NN(CCCl)C(=O)NC1CCCCC1`, the call was inactive.

In the case of `CC(=O)CCc1ccc(OC(C)=O)cc1`, the compound was called inactive.

In the case of `COc1cc2c(cc1OC)CN(C(=O)[C@H](C)N[C@@H](CCc1ccccc1)C(=O)O)[C@H](C(=O)O)C2`, the compound was called inactive.

In the case of `CN(C)CCCO[C@@H]1[C@H]2OC(C)(C)O[C@H]2O[C@@H]1C(O)CO` (stereo not given in full), the compound was called inactive.

Regarding `CC1(C)Cc2cccc(N)c2O1`, the result was inactive.

Take `CC(S)C(C)S` (stereo not given): the call was inactive.

With `COC(=O)c1ccccc1C(=O)O`, the compound was classed as inactive.

Regarding `O=C=NCC1CCCC(CN=C=O)C1` (stereo not given), the call was inactive.

On to `CC(=O)O[C@H]1C[C@@H]2CC[C@@]1(C)C2(C)C`, for which the compound was classed as inactive.

As to `C#CCN[C@@H]1CCc2ccccc21`, the compound was called inactive.

As to `CC(C)=CCC/C(C)=C/COC=O`, the result was inactive.

For `NCc1ccc(S(N)(=O)=O)cc1`, the compound was called inactive.

`CC(=O)Nc1ccc(OC(=O)c2ccccc2OC(C)=O)cc1`: the result was inactive.

As for `CC1=C(C(=O)O)N2C(=O)[C@@H](NC(=O)[C@H](N)C3=CCC=CC3)[C@H]2SC1`, the compound was called inactive.

Regarding `CCCCCCCCCCCCCCCCCCOCCO`, the activity change, negative = cytotoxicity was 4.32% [at 19 µM] (inactive).

As to `CC(O)COC(C)(C)C` (stereo not given), the result was inactive.

`CC(C)C[C@@H]1[C@H](c2ccccc2)OC(=O)N1CCCN1CCCCCC1`: the compound was classed as inactive.

Regarding `CCCCCCCCCCCCCBr`, the result was inactive.

On to `N#Cc1ccccc1O`, for which the result was inactive.

With `OCC(O)CN1CCN(c2ccccc2)CC1` (stereo not given), the compound was classed as inactive.

As to `OCCN1CCOCC1`, the result was inactive.

As to `CCC[C@@H]1C[C@@H](C(=O)N[C@@H]([C@H]2O[C@H](SC)[C@H](O)[C@@H](O)[C@H]2O)[C@@H](C)O)N(C)C1`, the call was inactive.

These data come from PubChem BioAssay (Tox21).
